# TRAIL sens C8 = caspase-8 TRAIL sensitization; NB7+C8 cells + TRAIL, ATPlite viability luminescence; inhibition (viability loss, TRAIL sensitization), % at 10 µM; 1% of 360,000 active; AID 624354;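 active means compounds causing at least 50% loss of cell viability in the single-dose screen, relative to plate controls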
# PPC-1+TRAIL kill = compounds killing PPC-1 cancer cells with TRAIL present (potentiator screen, no TRAIL-free arm); PPC-1 cells + TRAIL, ATPLite viability luminescence; cell killing (% activity), % at 4 µM or 5 µM; 0.41% of 220,000 active;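 active means cell killing above 50% in the first pass at 4 µM, then a duplicate retest at 5 µM averaging 50% or more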;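 further: plate controls were cells with TRAIL plus DMSO for no effect and medium-only wells lacking cells for full effect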
# CF NFkB block = inhibitors of cystic fibrosis induced NF-kB; KKLEB NF-kB-GFP reporter, PAF-induced, GFP fluorescence overnight; 0.86% of 360,000 active; inhibition, % at 5 µM;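 active means at least 50% inhibition at 5 µM, scaled per plate between neutral and stimulator controls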;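 further: PAF is a Pseudomonas aeruginosa culture filtrate used as stimulus; plate controls were PAF-stimulated DMSO wells for no effect and unstimulated DMSO wells for full effect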
# KKLEB tox = reduces viability of KKLEB cystic fibrosis airway cells; AID 602141; KKLEB CF airway cells viability, ATPlite luminescence, overnight; active compounds read low; cells stimulated with P. aeruginosa culture filtrate; 0.36% of 360,000 active; activity change (cytotoxicity), % at 5 µM;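 active means corrected activity change at or below -50% at 5 µM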
# iPSC survival up = enhancers of human iPSC single-cell survival | survival enhancement, % at 20 µM | hiPSC single-cell survival, ATPlite luminescence; 100% = ROCK inhibitor wells, 0% = DMSO | 0.044% of 360,000 active; in the data active means survival enhancement above about 18%;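 further: cells exposed to compounds for 16 hours before the ATP read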
# HIF-2a block = inhibitors of HIF-2a; 786-0 RCC cells HIF-2a reporter, luciferase luminescence, overnight; inhibition, % at 18.8 µM; 0.72% of 360,000 active;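 active means inhibition of the luminescence signal of 40% or more relative to plate controls, in a single-dose primary screen at 18.75 µM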
# PPC1 cytotox = kills PPC-1 cells; shares compounds with PPC-1+TRAIL kill; PPC-1 viability, ATPlite luminescence, overnight; cytotoxicity, % at 5 µM; 50% of 1,200 active;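 active means reconfirmed compounds whose average cytotoxicity reaches 50% or more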;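 further: 0% = DMSO-treated cells and 100% = wells holding medium but no cells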
# CF NFkB inh conf = CF NF-kB inhibition confirmation, single concentration; inhibition, % at 5 µM; 64% of 1,300 active; KKLEB CF airway cells, PAF-induced NF-kB-GFP fluorescence, overnight; shares compounds with CF NFkB block; in the data active means inhibition above about 40%;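 further: stimulus PAF is a Pseudomonas aeruginosa filtrate and not platelet activating factor; plate controls were DMSO wells with stimulus for no effect and unstimulated DMSO wells for full effect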
# Mdm2 MdmX conf = Mdm2/MdmX (human) interaction inhibition, confirmed | shares compounds with HIF-2a block | SaOS-2 split-luciferase Mdm2/MdmX complementation, luminescence | inhibition, % at 8 µM | 99% of 740 active | AID 504601;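 active means mean inhibition of the luminescence signal across two replicates at or above 26 percent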
# Target sequence (O15151 whole entry, looked up): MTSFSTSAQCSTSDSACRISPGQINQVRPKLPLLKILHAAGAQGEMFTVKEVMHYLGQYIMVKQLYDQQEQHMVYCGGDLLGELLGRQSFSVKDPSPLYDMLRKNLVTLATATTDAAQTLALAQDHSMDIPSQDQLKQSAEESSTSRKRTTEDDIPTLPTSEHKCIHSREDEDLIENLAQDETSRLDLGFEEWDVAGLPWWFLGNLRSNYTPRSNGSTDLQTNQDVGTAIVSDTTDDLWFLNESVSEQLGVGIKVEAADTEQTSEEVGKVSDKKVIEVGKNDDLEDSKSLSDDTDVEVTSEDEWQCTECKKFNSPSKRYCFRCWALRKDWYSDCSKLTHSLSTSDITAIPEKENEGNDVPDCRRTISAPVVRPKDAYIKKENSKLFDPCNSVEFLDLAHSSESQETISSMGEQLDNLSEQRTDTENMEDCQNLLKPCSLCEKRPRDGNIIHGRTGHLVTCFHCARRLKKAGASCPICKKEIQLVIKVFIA
# Target sequence (Q00987 whole entry, looked up): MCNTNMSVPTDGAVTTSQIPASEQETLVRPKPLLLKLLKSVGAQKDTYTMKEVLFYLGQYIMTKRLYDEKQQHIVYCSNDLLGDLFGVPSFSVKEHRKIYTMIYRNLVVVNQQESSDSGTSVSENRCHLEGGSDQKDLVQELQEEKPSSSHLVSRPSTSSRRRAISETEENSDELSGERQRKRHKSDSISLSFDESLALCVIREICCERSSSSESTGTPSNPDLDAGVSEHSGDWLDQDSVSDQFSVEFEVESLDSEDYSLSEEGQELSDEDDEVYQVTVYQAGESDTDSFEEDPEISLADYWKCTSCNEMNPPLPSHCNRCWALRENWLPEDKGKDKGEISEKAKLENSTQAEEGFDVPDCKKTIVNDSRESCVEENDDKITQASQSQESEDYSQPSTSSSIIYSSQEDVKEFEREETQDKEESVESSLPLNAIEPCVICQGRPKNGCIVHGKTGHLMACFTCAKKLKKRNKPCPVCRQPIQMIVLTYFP
# Numbers without * were called inactive; x = not tested or not shown. Most compounds without a hit are left out; they make up all but 2.2% or so of the library.
SMILES,TRAIL sens C8,PPC-1+TRAIL kill,CF NFkB block,KKLEB tox,iPSC survival up,HIF-2a block,PPC1 cytotox,others
COc1ccc(C(c2nnnn2-c2c(C)cccc2C)N2CCC(n3c(=O)[nH]c4ccccc43)CC2)cc1 (stereo not given),1,x,60*,-12,-2,-4,x,CF NFkB inh conf=-1
COc1cc2c(c(OC)c1OC)-c1ccc(O)cc1C(NC(C)=O)CC2 (stereo not given),10,x,67*,-18,-2,13,x,CF NFkB inh conf=88*
Cn1ncnc2c(=O)n(C)c(=O)nc1-2,96*,89*,102*,-97*,-5,82*,90*,
C[C@@H]1O[C@@H](O[C@H]2C[C@@H](O)[C@]3(CO)[C@H]4[C@H](O)C[C@]5(C)[C@@H](C6=CC(=O)OC6)CC[C@]5(O)[C@@H]4CC[C@]3(O)C2)[C@H](O)[C@H](O)[C@H]1O,44,74*,91*,18,-3,88*,76*,
CC(C)CN1Cc2cc(-c3cccc(F)c3)ccc2-n2nncc2C1,0,x,-44,-4,0,-13,x,
CN[C@H]1C[C@H]2O[C@@](C)([C@H]1OC)n1c3ccccc3c3c4c(c5c6ccccc6n2c5c31)C(=O)NC4,x,66*,x,x,x,x,70*,
C=CC[C@@H](CC/C=C/C=C/CC/C=C\[C@@H]1CSC([C@@H]2C[C@@H]2C)=N1)OC,19,x,54*,-31,-4,17,x,CF NFkB inh conf=48*
CCS(=O)(=O)CCSP(=O)(OC)OC,8,x,4,-6,0,-1,x,
C[C@H]1[C@@H](c2ccccc2)O[C@@H](c2ccccc2Br)N1C,1,x,-8,11,2,2,x,
Cc1cccc(C)c1-n1nnnc1C(c1ccccc1OC(F)(F)F)N1CCC(n2c(=O)[nH]c3ccccc32)CC1 (stereo not given),26,x,73*,-28,3,-16,x,CF NFkB inh conf=0
O=c1[nH]c(=S)[nH]c(O)c1N=Nc1ccc2c(c1)OCCO2,56*,74*,-16,3,-1,-154,73*,
CCOC(=O)c1c(C)n(Cc2ccccc2)c2ccc(OCC(O)CN3C(=O)CNC3=O)cc12 (stereo not given),14,15,6,-4,1,11,12,
CC1NCCC2(O)CCCCC12 (stereo not given),-4,5,-12,2,-1,10,x,
CC(=O)c1cc(C(C)=O)c(C)[n+](C)c1C,3,5,14,-3,0,4,x,
c1ccc(-c2cc(-c3ccccc3)[n+](-c3ccccc3)c(-c3ccccc3)c2)cc1,75*,28,29,-32,-1,8,32,Mdm2 MdmX conf=102*
CN(C)c1ccc(-[n+]2c(-c3ccccc3)cc(-c3ccccc3)cc2-c2ccccc2)cc1,42,44,49,-45,0,35,41,
C=C1[C@@H](OC(C)=O)[C@]23C[C@@H]1[C@@H](OC(C)=O)CC2[C@]12C4C[C@H]3[C@H]1N(CC)C[C@]4(C)CC[C@@H]2O (stereo not given in full),2,x,-24,-1,1,14,x,
Cc1cccc(C)c1-n1nnnc1C(c1cc2ccccc2o1)N1CCC(n2c(=O)[nH]c3ccccc32)CC1 (stereo not given),-10,x,25,-4,0,-41,x,
COc1ccc(C[C@H]2NC[C@H](O)[C@H]2OC(C)=O)cc1,86*,x,88*,-45,-4,91*,x,CF NFkB inh conf=116*
CC1([N+](=O)[O-])COP(=O)(NCc2cccnc2)OC1 (stereo not given),-13,x,7,-22,1,0,x,
N[C@@H](Cc1ccc(N(CCCl)CCCl)cc1)C(=O)O,5,x,16,-15,-4,-5,x,
